For 23 molecules, outcome and AC50 results are on record in PubChem BioAssay (EPA / NIEHS).

The structures appear in SMILES notation. The source holds several records for some structures; these can differ, active in one and inactive in another. Calls of active or inactive are those of the source. How the source made its calls: active means hit-call score of the fitted dose curve at least 0.9, where 1 is the maximum; inactive means score below 0.9.

Read-out in the first assay: flavin-containing dimethylaniline monooxygenases 3 (FMO3), FMO3 (gene 2328)
The assay is described as follows: LTEA_HepaRG_FMO3: Life Technologies and Expression Analysis (LTEA) Assay for flavin-containing dimethylaniline monooxygenases 3 (FMO3) using HepaRG (AID 2283453).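 On AC50: differentiated human HepaRG liver cells in serum-free induction medium; FMO3 transcript by TaqMan qRT-PCR normalized to ACTB GAPDH and POLR2A.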 The note with it: mRNA level, 48 h; actives raise or lower the signal. The gist of the method:
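FMO3 transcript quantified by TaqMan qRT-PCR against three housekeeping genes after 48 h chemical exposure of HepaRG cells. Eight-point half-log series, top 100 uM, 0.5% DMSO vehicle; phenobarbital 1mM induction control; up- or down-regulation fitted.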
Regarding `CNC(=O)/C=C(\C)OP(=O)(OC)OC`, the molecule was called inactive.

`N#Cc1c(Cl)c(Cl)c(Cl)c(C#N)c1Cl`: the AC50 is 36.6 µM (active).

Consider `CC1(C)C(C=C(Cl)Cl)C1C(=O)OC(C#N)c1ccc(F)c(Oc2ccccc2)c1` (stereo unspecified), for which the molecule was called inactive.

Consider `O=C(NC(=O)c1c(F)cccc1F)Nc1ccc(OC(F)(F)C(F)OC(F)(F)F)c(Cl)c1` (stereo unspecified), for which the outcome was inactive.

Regarding `O=C(Nc1ccccc1)Nc1cnns1`, the AC50 is 73.5 µM (active).

For `CCc1ccc(C(=O)NN(C(=O)c2cc(C)cc(C)c2)C(C)(C)C)cc1`, the concentration at half-maximal activity (AC50) is 81.9 µM (active).

`COP(=O)(OC)OC=C(Cl)Cl`: the call was inactive.

On to `CC[C@H](C)[C@H]1O[C@]2(C=C[C@@H]1C)C[C@@H]1C[C@@H](C/C=C(\C)[C@@H](O[C@H]3C[C@H](OC)[C@@H](O[C@H]4C[C@H](OC)[C@@H](O)[C@H](C)O4)[C@H](C)O3)[C@@H](C)/C=C/C=C3\CO[C@@H]4[C@H](O)C(C)=C[C@@H](C(=O)O1)[C@]34O)O2` (tested in a mixture with another compound), for which the AC50 is 14 µM (active).

Turning to `Clc1ccccc1-c1nnc(-c2ccccc2Cl)nn1`, the molecule was called inactive.

In the case of `CNC(=O)Oc1ccccc1OC(C)C`, the result was inactive.

With `O=C1c2ccccc2C(=O)N1SC(Cl)(Cl)Cl`, the molecule was classed as inactive.

For `CCOC1Oc2ccc(OS(C)(=O)=O)cc2C1(C)C` (stereo unspecified), the half-maximal activity concentration (AC50) was 78.3 µM (active).

As for `O=C(O)CCCOc1ccc(Cl)cc1Cl`, the result was inactive.

Take `CC(C)(C)C(O)/C(=C\c1ccc(Cl)cc1Cl)n1cncn1` (stereo unspecified): the AC50 is 33.8 µM (active).

In the case of `CCOCN(C(=O)CCl)c1c(C)cccc1CC`, the AC50 was 78.7 µM (active).

Take `CCCN(CCOc1c(Cl)cc(Cl)cc1Cl)C(=O)n1ccnc1`: the AC50 is 33 µM (active).

As for `Cc1[nH]c(=O)n(C(C)(C)C)c(=O)c1Cl`, the result was inactive.

For the molecule `CC(C)OC(=O)Nc1cccc(Cl)c1`, the call was inactive.

Regarding `CCC(C)(NC(=O)c1cc(Cl)c(C)c(Cl)c1)C(=O)CCl` (stereo unspecified), the concentration at half-maximal activity (AC50) was 80.2 µM (active).

For `CNC(=O)CSP(=S)(OC)OC`, the molecule was classed as inactive.

As to `CC1(c2ccc(Oc3ccccc3)cc2)OC(=O)N(Nc2ccccc2)C1=O` (stereo unspecified), the AC50 was 24.4 µM (active).

For `CNC(=O)Oc1cccc(N=CN(C)C)c1`, the molecule was called inactive.

Read-out in another assay: Cytochrome P450 (CYP1A1), CYP1A1 (gene 1543)
In words: LTEA_HepaRG_CYP1A1: Life Technologies and Expression Analysis (LTEA) Assay for Cytochrome P450 (CYP1A1) using HepaRG (AID 2283454). The note with it: mRNA level, 48 h; actives raise or lower the signal. An outline of the steps: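 Using HepaRG cultures with 0.5% DMSO as vehicle, eight-concentration exposures (max 100 uM) lasted 48 h. Transcript levels were measured by TaqMan qRT-PCR and normalized to ACTB, GAPDH and POLR2A.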
Regarding `CNC(=O)/C=C(\C)OP(=O)(OC)OC`, the outcome was inactive.

Regarding `N#Cc1c(Cl)c(Cl)c(Cl)c(C#N)c1Cl`, the AC50 was 23.1 µM (active).

Turning to `CC1(C)C(C=C(Cl)Cl)C1C(=O)OC(C#N)c1ccc(F)c(Oc2ccccc2)c1` (stereo unspecified), the AC50 is 37.7 µM (active).

On to `O=C(NC(=O)c1c(F)cccc1F)Nc1ccc(OC(F)(F)C(F)OC(F)(F)F)c(Cl)c1` (stereo unspecified), for which the concentration at half-maximal activity (AC50) is 21.2 µM (active).

Regarding `O=C(Nc1ccccc1)Nc1cnns1`, the half-maximal activity concentration (AC50) was 73.6 µM (active).

On to `O=S(=O)(O)C(F)(F)C(F)(F)C(F)(F)C(F)(F)C(F)(F)C(F)(F)C(F)(F)C(F)(F)F`, for which the half-maximal activity concentration (AC50) is 22.6 µM (active) and the outcome was inactive.

Regarding `CCc1ccc(C(=O)NN(C(=O)c2cc(C)cc(C)c2)C(C)(C)C)cc1`, the molecule was called inactive.

Consider `COP(=O)(OC)OC=C(Cl)Cl`, for which the result was inactive.

As to `CC[C@H](C)[C@H]1O[C@]2(C=C[C@@H]1C)C[C@@H]1C[C@@H](C/C=C(\C)[C@@H](O[C@H]3C[C@H](OC)[C@@H](O[C@H]4C[C@H](OC)[C@@H](O)[C@H](C)O4)[C@H](C)O3)[C@@H](C)/C=C/C=C3\CO[C@@H]4[C@H](O)C(C)=C[C@@H](C(=O)O1)[C@]34O)O2` (tested in a mixture with another compound), the AC50 is 0.361 µM (active).

On to `Clc1ccccc1-c1nnc(-c2ccccc2Cl)nn1`, for which the concentration at half-maximal activity (AC50) was 12.8 µM (active).

`CNC(=O)Oc1ccccc1OC(C)C`: the call was inactive.

On to `O=C1c2ccccc2C(=O)N1SC(Cl)(Cl)Cl`, for which the call was inactive.

On to `CCOC1Oc2ccc(OS(C)(=O)=O)cc2C1(C)C` (stereo unspecified), for which the concentration at half-maximal activity (AC50) was 50 µM (active).

On to `O=C(O)CCCOc1ccc(Cl)cc1Cl`, for which the AC50 is 50.8 µM (active).

As to `CC(C)(C)C(O)/C(=C\c1ccc(Cl)cc1Cl)n1cncn1` (stereo unspecified), the half-maximal activity concentration (AC50) is 9.3 µM (active).

`CCOCN(C(=O)CCl)c1c(C)cccc1CC`: the AC50 is 50 µM (active).

For the molecule `CCCN(CCOc1c(Cl)cc(Cl)cc1Cl)C(=O)n1ccnc1`, the AC50 is 2.56 µM (active).

As for `Cc1[nH]c(=O)n(C(C)(C)C)c(=O)c1Cl`, the AC50 is 24.1 µM (active).

Regarding `CC(C)OC(=O)Nc1cccc(Cl)c1`, the AC50 is 50 µM (active).

On to `CCC(C)(NC(=O)c1cc(Cl)c(C)c(Cl)c1)C(=O)CCl` (stereo unspecified), for which the half-maximal activity concentration (AC50) is 50.2 µM (active).

On to `CNC(=O)CSP(=S)(OC)OC`, for which the AC50 is 24.8 µM (active).

As to `CC1(c2ccc(Oc3ccccc3)cc2)OC(=O)N(Nc2ccccc2)C1=O` (stereo unspecified), the AC50 is 14.1 µM (active).

With `CNC(=O)Oc1cccc(N=CN(C)C)c1`, the half-maximal activity concentration (AC50) was 50.2 µM (active).
